Assay results as given in PubChem BioAssay.
A number with no mark means an inactive call. Calls of active or inactive are those of the source. Cut-off read from the data, not from the text of the source, unless noted: active = inhibition above about 36%; inactive = the rest.

How the values were obtained:
[1] = StAR promoter reporter inhibitors, counter-screen for LRH-1 inverse agonist project, cell-based, luminescence, high throughput (AID 651611; in the data active = inhibition above about 28%); conditions: StAR promoter luciferase reporter counterscreen, at 3.6 µM, stronger effect = higher value
[2] = target: Nuclear receptor subfamily 5 group A member 2 (Homo sapiens) (UniProt O00482); experiment: LRH-1 (NR5A2) inverse agonists, retest, confirmation, cell-based, luminescence (AID 651613; in the data active = inhibition above about 42%;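 note: HEK293T cells co-transfected with LRH-1 and StAR promoter luciferase reporter; 0% = vehicle wells and 100% = parental cells lacking receptor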); conditions: cell-based LRH-1 luciferase reporter, inverse agonism; at 3.6 µM; stronger effect = higher value
Nuclear receptor subfamily 5 group A member 2 (Homo sapiens), sequence (O00482 whole entry, looked up): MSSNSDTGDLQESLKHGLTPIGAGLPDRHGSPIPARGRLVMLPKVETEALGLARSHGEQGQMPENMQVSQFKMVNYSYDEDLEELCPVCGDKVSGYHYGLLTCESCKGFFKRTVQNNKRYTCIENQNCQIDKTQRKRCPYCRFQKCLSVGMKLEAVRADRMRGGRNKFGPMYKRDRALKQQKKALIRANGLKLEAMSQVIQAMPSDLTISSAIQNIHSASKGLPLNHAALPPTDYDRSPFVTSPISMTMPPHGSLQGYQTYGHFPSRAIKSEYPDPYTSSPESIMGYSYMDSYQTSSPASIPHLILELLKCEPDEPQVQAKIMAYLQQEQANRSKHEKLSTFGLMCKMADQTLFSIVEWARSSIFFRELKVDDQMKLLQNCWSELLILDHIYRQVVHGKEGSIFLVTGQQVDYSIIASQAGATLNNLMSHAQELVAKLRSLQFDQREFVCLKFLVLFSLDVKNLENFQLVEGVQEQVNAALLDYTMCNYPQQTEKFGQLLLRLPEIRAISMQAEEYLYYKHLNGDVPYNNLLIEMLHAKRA

[3] = target: Steroidogenic factor 1 (Homo sapiens) (UniProt Q13285); experiment: SF1 (NR5A1) inverse agonists, counter-screen for LRH-1 inverse agonist project, cell-based, luminescence, high throughput (AID 651614; in the data active = inhibition above about 44%;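 note: cells cotransfected with StAR promoter reporter and SF1 expression vector; 0% = vehicle on cells with receptor and 100% = vehicle on cells lacking receptor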); conditions: cell-based SF1 luciferase reporter, at 3.6 µM, stronger effect = higher value
Steroidogenic factor 1 (Homo sapiens), sequence (Q13285 whole entry, looked up, the tested form may be a part): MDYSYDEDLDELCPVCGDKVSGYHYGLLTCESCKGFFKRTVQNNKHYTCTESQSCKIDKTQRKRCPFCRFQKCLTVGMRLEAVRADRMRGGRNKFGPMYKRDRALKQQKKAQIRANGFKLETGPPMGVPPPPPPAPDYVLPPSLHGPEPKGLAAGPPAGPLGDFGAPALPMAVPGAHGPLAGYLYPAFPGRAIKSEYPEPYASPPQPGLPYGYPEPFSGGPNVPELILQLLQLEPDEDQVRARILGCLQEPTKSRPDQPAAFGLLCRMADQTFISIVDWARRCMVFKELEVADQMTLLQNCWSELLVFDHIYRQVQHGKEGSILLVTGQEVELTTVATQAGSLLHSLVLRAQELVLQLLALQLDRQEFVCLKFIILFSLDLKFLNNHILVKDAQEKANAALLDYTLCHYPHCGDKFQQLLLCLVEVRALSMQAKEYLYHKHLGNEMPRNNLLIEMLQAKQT

[4] = VP16 transactivation reporter inhibitors, counter-screen for LRH-1 inverse agonist project, cell-based, luminescence, high throughput (AID 651615; in the data active = inhibition above about 33%); conditions: Gal4-VP16 luciferase reporter cells, at 3.6 µM, stronger effect = higher value
[5] = test system: transactivating tegument protein VP16 (Human herpesvirus 1); experiment: VP16 transactivation reporter inhibitors, counter-screen for SRC2 inhibitor project, cell-based, luminescence, single concentration (AID 652007); conditions: cell-based VP16 transactivation luciferase reporter, at 8.9 µM, stronger effect = higher value
[6] = target: Nuclear receptor coactivator 2 (Homo sapiens) (UniProt Q15596); experiment: SRC2 coactivator transcriptional activity inhibitors, confirmation, cell-based, luminescence, HEK293, triplicate (AID 652008;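 active = mean inhibition above 46.5%, the solvent-only control mean plus 3 SD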;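 note: 0% = DMSO-treated cells and 100% = Gossypol at 36 µM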); conditions: HEK293 GAL4-SRC2 luciferase reporter, at 8.9 µM, stronger effect = higher value
Nuclear receptor coactivator 2 (Homo sapiens), sequence (Q15596 whole entry, looked up, the tested form may be a part): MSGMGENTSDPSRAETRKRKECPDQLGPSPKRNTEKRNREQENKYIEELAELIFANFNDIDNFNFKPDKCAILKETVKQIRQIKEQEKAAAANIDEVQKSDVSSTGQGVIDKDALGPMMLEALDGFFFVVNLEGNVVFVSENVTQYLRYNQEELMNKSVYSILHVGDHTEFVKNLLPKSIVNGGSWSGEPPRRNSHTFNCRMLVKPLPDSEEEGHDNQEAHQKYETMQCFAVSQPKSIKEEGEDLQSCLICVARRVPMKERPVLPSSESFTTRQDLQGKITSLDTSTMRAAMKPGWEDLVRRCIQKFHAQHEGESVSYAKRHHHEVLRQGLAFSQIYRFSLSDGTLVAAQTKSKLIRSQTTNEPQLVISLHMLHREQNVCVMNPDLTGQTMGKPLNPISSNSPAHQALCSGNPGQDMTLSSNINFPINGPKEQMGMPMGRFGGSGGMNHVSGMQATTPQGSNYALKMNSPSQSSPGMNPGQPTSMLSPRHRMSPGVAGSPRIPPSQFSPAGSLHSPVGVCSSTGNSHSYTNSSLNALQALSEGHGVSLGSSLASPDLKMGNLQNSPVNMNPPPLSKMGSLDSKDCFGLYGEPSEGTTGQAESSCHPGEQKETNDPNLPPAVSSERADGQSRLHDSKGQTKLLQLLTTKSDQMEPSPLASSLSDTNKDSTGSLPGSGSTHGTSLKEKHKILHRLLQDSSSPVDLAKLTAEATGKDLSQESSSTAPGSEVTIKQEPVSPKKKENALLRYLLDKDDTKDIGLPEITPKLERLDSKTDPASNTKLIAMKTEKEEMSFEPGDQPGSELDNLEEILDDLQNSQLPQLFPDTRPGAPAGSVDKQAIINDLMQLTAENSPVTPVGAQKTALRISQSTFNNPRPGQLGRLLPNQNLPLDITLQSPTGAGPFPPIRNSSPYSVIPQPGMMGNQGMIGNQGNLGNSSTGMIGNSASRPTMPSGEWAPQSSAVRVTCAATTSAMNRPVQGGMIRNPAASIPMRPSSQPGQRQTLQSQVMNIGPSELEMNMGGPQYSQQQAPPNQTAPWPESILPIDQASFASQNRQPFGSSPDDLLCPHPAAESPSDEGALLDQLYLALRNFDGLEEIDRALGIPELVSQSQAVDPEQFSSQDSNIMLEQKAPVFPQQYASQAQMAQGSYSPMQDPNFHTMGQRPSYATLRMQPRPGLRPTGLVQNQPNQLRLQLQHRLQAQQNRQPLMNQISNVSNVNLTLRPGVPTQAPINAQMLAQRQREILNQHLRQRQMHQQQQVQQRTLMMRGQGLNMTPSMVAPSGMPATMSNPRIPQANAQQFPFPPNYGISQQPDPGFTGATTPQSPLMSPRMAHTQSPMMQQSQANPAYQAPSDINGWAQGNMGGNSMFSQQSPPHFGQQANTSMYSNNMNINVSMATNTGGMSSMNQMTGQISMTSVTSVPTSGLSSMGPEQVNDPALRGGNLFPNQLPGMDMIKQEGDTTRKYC

## COC(=O)COc1cc(C)cc2oc(=O)c3c(c12)CCCC3
[1]
  inhibition: 3.14%
[2]
  inhibition: 46.5% (active)
[3]
  inhibition: 50.6% (active)
[4]
  inhibition: -11.3%

## C=C1C(=O)O[C@@H]2C[C@@H](C)[C@@H]3C4OC4C(=O)[C@@]3(C)[C@@H](O)[C@H]12 (stereo partly drawn)
[1]
  inhibition: -30%
[2]
  inhibition: 60.7% (active)
[3]
  inhibition: 67.9% (active)
[4]
  inhibition: 82.8% (active)

## COC(=O)C(C)Oc1cc(C)cc2oc(=O)c3c(c12)CCCC3 (stereo not drawn)
[1]
  inhibition: 14.4%
[2]
  inhibition: 63.3% (active)
[3]
  inhibition: 55.9% (active)
[4]
  inhibition: -29.8%

## OC1(c2ccc(F)cc2)CC2CCC(C1)N2Cc1nnnn1C1CCCC1 (stereo not drawn)
[1]
  inhibition: -7.67%
[2]
  inhibition: 46.8% (active)
[3]
  inhibition: 50.3% (active)
[4]
  inhibition: -0.39%

## c1ccc2c(c1)[IH]c1ccccc1-2
[1]
  inhibition: 42.4% (active)
[2]
  inhibition: 78.5% (active)
[3]
  inhibition: 64.1% (active)
[4]
  inhibition: 72.8% (active)

## CCOC(=O)[C@]12Cc3ccc(C)cc3[C@H]1N(C1CCCCC1)C(=O)c1ccccc12
[1]
  inhibition: 39.6% (active)
[2]
  inhibition: 98% (active)
[3]
  inhibition: 29.8%
[4]
  inhibition: 84.1% (active)

## FC(F)(F)c1ccccc1N1CC1c1ccncc1 (stereo not drawn)
[5]
  inhibition: -14.4%
[6]
  inhibition: -11.4%

## COc1ccc(S(=O)(=O)N2Cc3cnnn3-c3ccccc3C2C#N)cc1 (stereo not drawn)
[5]
  inhibition: 1.55%
[6]
  inhibition: -21%

## COC(=O)C1=C(c2ccc(-c3ccccc3)c(F)c2)C[C@@H]2CC[C@H]1N2C(=O)NCc1ccc(F)cc1
[5]
  inhibition: -5.9%
[6]
  inhibition: 2.93%

## CCn1ccnc1CN1CCCC(C(=O)c2cccc(C(F)(F)F)c2)C1 (stereo not drawn)
[5]
  inhibition: -3.5%
[6]
  inhibition: 15.9%

## C[C@@H]1C[C@@H]([C@H](O)CC2CC(=O)NC(=O)C2)C(=O)[C@@H](C)C1
[2]
  inhibition: 109% (active)
[3]
  inhibition: 97.9% (active)
[5]
  inhibition: 48% (active)
[6]
  inhibition: 59.3% (active)

## CC1OC(OC2C=C3CCC4C(CCC5(C)C(c6ccc(=O)oc6)CCC45O)C3(C)CC2)C(O)C(OC2OC(CO)C(O)C(O)C2O)C1O (stereo not drawn)
[1]
  inhibition: 95.6% (active)
[2]
  inhibition: 110% (active)
[3]
  inhibition: 97.2% (active)
[4]
  inhibition: 94.4% (active)
[5]
  inhibition: 63.6% (active)
[6]
  inhibition: 48.1% (active)

## CN1C(=O)C[N+]([O-])=C(c2ccccc2)c2cc(Cl)ccc21
[5]
  inhibition: 13.7%
[6]
  inhibition: 0.34%

## O=C(c1ccc(Cl)cc1)C1CCCN(Cc2cccc3ncccc23)C1 (stereo not drawn)
[5]
  inhibition: 14.6%
[6]
  inhibition: -6.97%

## CCOC(=O)C1(CCc2ccccc2)CCN(Cc2cccc3cnccc23)CC1
[5]
  inhibition: 10.4%
[6]
  inhibition: 9.69%

## Cc1ccc(N2C(=O)NC(=O)C(CCc3ccccn3)(Cc3ccc(F)cc3)C2=O)cc1 (stereo not drawn)
[5]
  inhibition: -10.7%
[6]
  inhibition: 7.3%

## COC(=O)C1=C(C(=O)OC)C2c3ccccc3C1c1ccccc12
[5]
  inhibition: 12.3%
[6]
  inhibition: 2.05%

## C=C1C(=O)O[C@H]2C[C@@H](C)[C@@H]3C=CC(=O)[C@@]3(C)C[C@H]12
[5]
  inhibition: 69.4% (active)
[6]
  inhibition: 23%

## CCOP(=O)(OCC)c1cccc(OP(=O)(c2cccc([N+](=O)[O-])c2)c2cccc([N+](=O)[O-])c2)c1
[5]
  inhibition: -4.6%
[6]
  inhibition: -32.1%

## CN(Cc1cccc(-c2cccnc2)c1)C(=O)Oc1ccc([N+](=O)[O-])cc1
[5]
  inhibition: 2.36%
[6]
  inhibition: 49.7% (active)

## O=C1NC(=O)N(Cc2ccco2)C(=O)/C1=C/C=C/c1ccco1
[5]
  inhibition: 8.52%
[6]
  inhibition: -57.3%

## CCN1CCN(S(=O)(=O)c2ccc(Cl)c(C(=O)Nc3ccc(C(=O)N(CC)CC)cc3)c2)CC1
[5]
  inhibition: -10.1%
[6]
  inhibition: 2.66%

## Oc1ccc(-[n+]2c(-c3ccccc3)cc(-c3ccccc3)cc2-c2ccccc2)cc1
[5]
  inhibition: 35.3%
[6]
  inhibition: 33.1%

## CC(=O)OC(C)(C)/C=C/C(=O)C(C)(O)C1[C@H](O)C[C@@]2(C)C3CC=C4C(CC[C@@H](O)C4(C)C)[C@]3(CO)C(=O)C[C@]12C (stereo partly drawn)
[5]
  inhibition: 31.1%
[6]
  inhibition: 55.2% (active)

## COC1=C(C)C(=O)C2=C(C1=O)C(CO)N1C(C#N)C3CC4C(C1C2N1CCOC41)N3C (stereo not drawn)
[1]
  inhibition: 86.5% (active)
[2]
  inhibition: 106% (active)
[3]
  inhibition: 96.2% (active)
[4]
  inhibition: 95.3% (active)
[5]
  inhibition: 41.7% (active)
[6]
  inhibition: 57% (active)

## CC(=O)OC1CC(OC2C(O)CC(OC3C(O)CC(OC4CCC5(C)C(CCC6C5CCC5(C)C(C7=CC(=O)OC7)CCC65O)C4)OC3C)OC2C)OC(C)C1OC1OC(CO)C(O)C(O)C1O (stereo not drawn)
[1]
  inhibition: 94.6% (active)
[2]
  inhibition: 109% (active)
[3]
  inhibition: 96.6% (active)
[4]
  inhibition: 92.5% (active)
[5]
  inhibition: 67.4% (active)
[6]
  inhibition: 54.4% (active)
